Source: PubChem BioAssay (NCI)
About 83,000 compounds went through this panel and 20% of them were active in at least one assay; those are over-represented in the sample as a whole.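 96-well plates, one dose, 48 hours. Percent growth reported; active if below 10.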 A number with no mark means an inactive call. Active and inactive are the calls of the source.

Tests used:
Assay in all cases: NCI-60 one-dose screen, 48 h (100 = growth as untreated, 0 = no growth, -100 = all killed)
Details in all cases: 10 µM unless noted
SR leukemia = tested on: SR leukemia
RPMI-8226 leukemia = tested on: RPMI-8226 leukemia
OVCAR-8 ovarian = tested on: OVCAR-8 ovarian
OVCAR-5 ovarian = tested on: OVCAR-5 ovarian
OVCAR-4 ovarian = tested on: OVCAR-4 ovarian
SK-OV-3 ovarian = tested on: SK-OV-3 ovarian
IGROV1 ovarian = tested on: IGROV1 ovarian
OVCAR-3 ovarian = tested on: OVCAR-3 ovarian
HS 578T breast = tested on: HS 578T breast
NCI/ADR-RES ovarian = tested on: NCI/ADR-RES ovarian

Row | SMILES | growth (SR leukemia) | growth (RPMI-8226 leukemia) | growth (OVCAR-8 ovarian) | growth (OVCAR-5 ovarian) | growth (OVCAR-4 ovarian) | growth (SK-OV-3 ovarian) | growth (IGROV1 ovarian) | growth (OVCAR-3 ovarian) | growth (HS 578T breast) | growth (NCI/ADR-RES ovarian)
1 | C=CCn1cc(-c2nc3ccccc3s2)c2cc(-c3ccc4c5c(cccc35)C(=O)N(N)C4=O)ccc21 | 89.7% | 99.3% | 102% | 103% | 97.8% | 95.3% | 69.8% | 100% | 103% | 96.5%
2 | COc1ccc2[nH]cc(C(c3cc(F)cc(F)c3)c3c[nH]c4ccc(OC)cc34)c2c1 | 46.8% | 57.5% | 87.2% | 85% | 93.9% | 94.8% | -7.1% (active) | 89.9% | 67.2% | 72.9%
3 | Nc1c(C(=O)Nc2ccccc2Cl)sc2nc3c(cc12)C(O)CCC3 (stereo not given) | 13.4% | 25.2% | 32.3% | 80.6% | 53.9% | 42.9% | 57.2% | 15.5% | 58.5% | 18.8%
4 | COC(=O)c1c2c(c(C)[n+]([O-])c1C)C(=O)C=C(NCc1ccc(OC)cc1)C2=O | -0.642% (active) | -16.5% (active) | 1.17% (active) | -54.6% (active) | -98.5% (active) | 8.27% (active) | -61.5% (active) | -40.5% (active) | -10.2% (active) | -7.81% (active)
5 | Nc1ncnc2c1N=C(c1ccc3c(c1)OCO3)CC(c1ccc([N+](=O)[O-])cc1)N2 (stereo not given) | 45.6% | 46.2% | 87.3% | 75.8% | 99% | 86% | 3.46% (active) | 103% | 74% | 82%
6 | O=[N+]([O-])c1ccc(S(=O)(=O)N2CCN(C3=NS(=O)(=O)c4ccccc4N3c3ccccc3)CC2)cc1 | 40.5% | 58.7% | 93.1% | 95% | 99.8% | 102% | 97% | 94.4% | 109% | 92.9%
7 | COCCn1c(-c2csc(-c3cn(C)c4ccc(OC)cc34)n2)cc2cccnc21 | 18.4% | 65.4% | 59.7% | 79.9% | 55.9% | 65.2% | 94.5% | 65.5% | 58.5% | 46.4%
8 | CCCCC(=O)Nc1ncc(Cc2ccc(Cl)cc2)s1 | 33.5% | 86.2% | 84.9% | 73.9% | 80% | 79.1% | 66.5% | 68.3% | 72.9% | 48.4%
9 | COc1ccc2cc(C(=O)c3coc4ccc(O)cc34)ccc2c1 | 78.9% | 91.5% | 106% | 103% | 97.6% | 77.2% | 85.2% | 100% | 112% | 99.8%
10 | O=C(CSc1nnc2n1S(=O)(=O)c1ccccc1N2c1ccccc1)Nc1nc2ccc(F)cc2s1 | 62.9% | 76.5% | 84.9% | 94.7% | 99.5% | 108% | 34.7% | 106% | 101% | 92.8%
11 | COc1cc(-c2nc(SCCC(C)C)nc(Nc3ccccc3Cl)c2C#N)cc(OC)c1OC | 102% | 101% | 101% | 89.7% | 90.2% | 120% | 91.6% | 105% | 95.6% | 101%
12 | OCc1cccc(-c2ccc3ncc(-c4nc(NC5CC5)ncc4F)n3c2)c1 | -13.5% (active) | -29.8% (active) | -2.83% (active) | -9.98% (active) | -1.5% (active) | 14% | -13.3% (active) | -1.89% (active) | -29.8% (active) | -3.01% (active)
13 | COC(=O)[C@]1(C)CCC[C@]2(C)[C@H]3C[C@H]4C(C(C)C)=C[C@]3(CC[C@H]21)[C@H]1[C@@H]4[C@@H](OCCC#N)CC[C@@H]1OCCC#N | 2.88% (active) | -16.1% (active) | 51.5% | 92.8% | 30.7% | 75.8% | 41.5% | 22.7% | 59.4% | 41.8%
14 | Fc1cc2c(cc1Cl)N(c1ncnc3ccc(-c4cnc5[nH]ncc5c4)cc13)CC2 | 57.1% | 60.3% | 60.9% | 38.4% | 66.4% | 50.8% | 13.2% | 60.4% | 25.9% | 65.2%
